Assay outcomes from PubChem.
Shown are actives, neighbours in structure and some others; about 10% of the full set was active somewhere.
JMJD2A Tudor – inhibitors of human JMJD2A Tudor domain; O75164; AlphaScreen JMJD2A-Tudor / H3K4me3 peptide binding; Potency, µM (series often up to 114 µM), hits mostly inhibitors; actives 4.4% (n = 390,000); also: nearly all actives have a fitted effect of over 50% in size
BAZ2B block – inhibitors of human BAZ2B bromodomain | Potency, µM (doses to about 114 µM), actives largely listed as inhibitors | actives 4.4% (n = 360,000) | Q9UIF8 | AID 504333 | AlphaScreen BAZ2B-H3K14Ac peptide displacement; also: nearly all actives have a fitted effect of over 60% in size
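AlphaScreen displacement: compounds (up to 110uM) incubated 30 min at room temperature with a preformed 50 nM BAZ2B/50 nM biotinylated H3K14Ac peptide complex in PBS pH 7.4 with Tween-20. Donor and acceptor beads at 10 ug/mL final added, 20 min light-protected before reading.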
G9a block – G9a (human) methyltransferase inhibition; actives 8.8% (n = 350,000); AID 504332; G9a H3K9 monomethylation, AlphaScreen, 2 h; Potency, µM (highest dose often 102 µM), hits mostly inhibitors; Q96KQ7; also: nearly all actives have a fitted effect of over 75% in size
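G9a (20 nM) was preincubated 15 min with compound, then reacted 2 h at room temperature with 500 nM biotin-H3K9 peptide and 20 µM SAM. Monomethyl-H3K9 detected by AlphaScreen using anti-H3K9me1 antibody.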
HP1b chromo inh – HP1-beta chromodomain-methylated histone interaction inhibition; AlphaScreen HP1-beta / biotin-H3K9me3 peptide binding; AID 540317; actives 0.56% (n = 390,000); Potency, µM (top dose mostly 114 µM), most hits filed as inhibitors; P83916; also: nearly all actives have a fitted effect of over 70% in size
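AlphaScreen: HP1-beta (50 nM) preformed 30 min with biotin-H3(1-18)K9me3 peptide (50 nM) in PBS pH 7.4, 0.01% Tween-20. Compound added for 30 min at RT, then streptavidin donor/nickel chelate acceptor beads (10 ug/mL) for 30 min.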
GLS inh – blocks human kidney-isoform glutaminase activity; AID 624170; actives 0.21% (n = 410,000); Potency, µM (doses to about 45.5 µM), actives largely listed as inhibitors; O94925; GLS enzymatic activity, qHTS titration
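Compounds were pin-transferred onto hKGA, after which L-glutamine (1 mM solution) and a detection mix of glutamate oxidase, HRP and Amplex Red were added. Initial and 30 min RT fluorescence reads were collected.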
Hits are given with their value; n = inactive; u = inconclusive; x = no result given; [ ] = another dose, or the depositor's remark. Calls follow the shape of the dose curve; as a rule, active = well fitted curve in the direction sought with a large enough effect; inconclusive = small, poorly fitted or top-dose-only effect, or another doubt; inactive = no such curve, though single readings can be large; an effect the other way counts as inactive or inconclusive.

SMILES	JMJD2A Tudor	BAZ2B block	G9a block	HP1b chromo inh	GLS inh
CC(=O)C(=Cc1ccc(C(=O)O)cc1)C(C)=O	n	u	56µM	n	n
CC1=C(C(=O)Nc2ccc(C)cc2C)C(CC(C)C)n2nc(SCc3ccccc3C)nc2N1 (stereo not given)	n	n	n	n	n
Brc1ccc2c(c1)C(c1ccc(N3CCOCC3)cc1)=NNC(c1cccs1)=N2	n	u	u	n	n
Cc1ccc(S(=O)(=O)Nc2ccc(NC(=O)c3ccc(F)cc3)cc2)cc1	n	x	n	n	n
COc1cccc(C(=O)Oc2c(CN3CCOCC3)cc(Cl)c3cccnc23)c1	50µM	45µM	n	n	n
COc1ccc(N2CCN(C(=O)c3oc4ccccc4c3NC(=O)Cc3ccc(OC)c(OC)c3)CC2)cc1	u	u	28µM	n	n
O=C(COC(=O)Cc1ccc(S(=O)(=O)N2CCOCC2)s1)NCc1ccccc1	n	n	u	n	n
O=[N+]([O-])c1ccc(CSc2nnc(SCc3ccc(Cl)cc3)s2)cc1	n	n	35µM	n	n
CCN(CC(F)(F)C(F)F)S(=O)(=O)c1ccc(NC(=O)OC)cc1	20µM	n	n	u	u
Cc1ccc(-c2c(C)n([O-])c3c([n+]2=O)CCC3)o1	n	n	n	n	n
O=C(Nc1ccccc1N1CCN(C(=O)c2ccc(Cl)cc2)CC1)c1cccc(F)c1	n	n	n	n	n
O=C(CN1CCCCC1)N/N=C/c1ccc(Cl)cc1	n	u	n	n	n
O=c1[nH]c2ccc(NCc3ccc(-c4ccccc4F)o3)cc2[nH]1	n	n	n	n	n
OCC(O)C(O)CC1SCCS1 (stereo not given)	n	x	x	n	n
COc1ccc(-n2c(C)cc(-c3csc(N)n3)c2C)cc1	45µM	45µM	8.9µM	u	n
O=C(O)CCCN1C(=O)/C(=C/c2cn(-c3ccccc3)nc2-c2cccs2)SC1=S	14.1µM	44.7µM	u	u	u
COCc1ccc(C(=O)N2CCCC(Nc3ccc(C(C)C)cc3)C2)o1 (stereo not given)	n	u	45µM	n	n
CCN1C(=O)NC(c2ccccc2)C1=O (stereo not given)	n	n	n	n	n
CC(C)Oc1cccc(-c2cc(C(=O)NN3CCOCC3)c3ccccc3n2)c1	n	n	n	n	n
O=C(CCN1C(=O)/C(=C\C=C\c2ccccc2)SC1=S)Nc1cccc(C(=O)O)c1	50.1µM	20µM	x	u	n
CC(C)(C)c1ccc(C(=O)NNc2cc(N3CCCCC3)nc(N3CCCCC3)n2)cc1	u	10µM	n	7.1µM	n
CCOc1ncccc1C(=O)OCC(=O)c1cc(C)n(Cc2ccco2)c1C	u	50µM	u	n	n
N#CCCNC(=O)CCN1CCCCC1	n	n	56.2µM	n	n
O=C(NCCn1cc(SCc2ccc(C(F)(F)F)cc2)c2ccccc21)c1ccccc1F	n	n	n	n	n
Cn1cc(/C=N\NC(=O)c2cccs2)c2ccccc21	n	n	n	n	n
SMILES	JMJD2A Tudor	BAZ2B block	G9a block	HP1b chromo inh	GLS inh
Cc1ccc(C(=O)N2CCN(C(=O)C3CCCO3)CC2)cc1 (stereo not given)	n	n	n[12.7 µM]	n	n
C#CCOCCOCCOCCNc1nc(N2CCN(C(=O)[C@H]([C@@H](C)CC)n3cc([C@@H](N)CC(C)C)nn3)CC2)nc(N2CCN(C(=O)[C@H](Cc3cc4ccccc4[nH]3)n3cc([C@@H](N)CC(C)C)nn3)CC2)n1	x	56.2µM	u	x	x
Cc1ccc(/C=C2\C(=N)N3N=C(CC(=O)N4CCOCC4)SC3=NC2=O)o1	56.2µM	n	56.2µM	n	n
COCCCNS(=O)(=O)c1ccc2[nH]c(=O)[nH]c2c1	n	n	n	n	n
Fc1ccccc1Nc1nc2c(s1)CCc1ccccc1-2	x	u	6.3µM	x	x
O=C(COC(=O)CC(c1ccccc1)c1ccccc1)Nc1ccc(F)c(F)c1	x	n	x	x	x
COC(=O)C1=C(C)OC(N)=C(C#N)C1c1ccc(OC)c(OC)c1OC (stereo not given)	n	n	n[12.7 µM]	n	n
CC(C)(C)c1ccccc1OCCOCCN1CCCCCC1	n	n	n	n	u
Cc1ccc2c(c1)/C(=C/c1ccccc1)C(=O)N2	u	u	n	n	n
CCCCn1c(N)c(N(CC(C)C)C(=O)C(C)SCc2nc3sc(C)c(C)c3c(=O)[nH]2)c(=O)[nH]c1=O (stereo not given)	n	n	35µM	n	n
CCC(=O)NC(=S)Nc1ccc(NC(=O)c2cccc([N+](=O)[O-])c2C)cc1	n	n	u	n	n
CS(=O)(=O)N1N=C(c2ccco2)CC1c1ccccc1Cl (stereo not given)	n	n	n	n	n
CSc1ccccc1NC(=S)N/N=C/c1cccn1Cc1cccc(C)c1	n	8.91µM	25.1µM	n	u
COc1cc(/C=N/NC(N)=O)ccc1OCC(=O)N1C(C)CCCC1C (stereo not given)	n	n	n	n	n
O=P(C(=S)Nc1ccccc1Cl)(c1ccccc1)c1ccccc1	x	x	x	x	n
O=C(c1cc([N+](=O)[O-])ccc1Cl)N1CCN(c2ccc(F)cc2)CC1	n	n	44.7µM	n	n
O=C(O)C1CCCCC1C(=O)Nc1nc(-c2ccc(Cl)s2)cs1 (stereo not given)	u	56µM	45µM	n	n
COCCNC(=O)c1cc(S(=O)(=O)N2CCOCC2)ccc1SCc1cccc(OC)c1OC	n	n	28.2µM	n	n
COc1ccc(NC(=O)COC(=O)C(NC(=O)c2ccc(C)cc2)C(C)C)cn1 (stereo not given)	n	x	x	n	n
COc1ccc(NC(c2ccccc2)c2ccncc2)cc1 (stereo not given)	44.7µM	70.8µM	7.08µM	n	n
COc1ccc(Cl)cc1NC(=O)COC(=O)C1COc2ccccc2O1 (stereo not given)	n	n	n	n	n
CSCc1c(C(=O)Nc2ccc3c(c2)OCO3)oc2ccccc12	u	u	35µM	n	n
Cc1ccccc1Sc1ncccc1[N+](=O)[O-]	u	x	x	n	n
C=CCn1c(NS(=O)(=O)c2ccccc2)c(S(=O)(=O)c2ccc(C)cc2)c2nc3ccccc3nc21	n	n	2µM	n	n
CCNC(=O)COc1ccc(/C=C2\COc3ccccc3C2=O)cc1OC	n	n	40µM	n	n
SMILES	JMJD2A Tudor	BAZ2B block	G9a block	HP1b chromo inh	GLS inh
Cc1sc(NC(=O)C2=COCCO2)nc1-c1ccc(F)cc1	n	n	79µM	n	n
Cc1nn(CCc2n[nH]c(=S)n2-c2ccc(F)cc2)c(C)c1[N+](=O)[O-]	18µM	n	2.2µM	n	n
O/N=C/c1ccc2ccccc2c1	n	n	x	n	n
Cc1ccc(CSCC(=O)N/N=C/c2ccc(OCC(=O)Nc3ccc(C)cc3)cc2)cc1	u	u	18µM	n	n
Cc1nn(C(C)C(=O)NNC(=S)Nc2ccc(Cl)cc2)c(C)c1[N+](=O)[O-] (stereo not given)	n	n	8.9µM	n	n
O=C(CSc1nc2c(cnn2-c2ccccc2)c(=O)[nH]1)N1CCOCC1	n[11.4 µM]	n	n[0.0925 µM]	n	u
COc1ccc(/C=N/N2CCN(Cc3ccc(C)cc3)CC2)cc1Br	50µM	35µM	45µM	u	n
OCCCN1CNC(=S)NC1	x	x	x	x	n
CCCCn1c(N)c(N(CCOC)C(=O)c2ccc(-c3ccc(C(C)=O)cc3)o2)c(=O)[nH]c1=O	u	70.8µM	12.6µM	n	n
CCOC(=O)c1c(-c2ccc(-c3ccccc3)cc2)csc1NC(=O)CCN1CCOCC1	u	n	u	n	n
O=C(N/N=C/c1cccnc1)c1ccccc1Cl	n	n	n	n	n
